# According to PubChem BioAssay (EPA / NIEHS):
# Active and inactive are the calls of the source. How the source made its calls: active means hit-call score of the fitted dose curve at least 0.9, where 1 is the maximum; inactive means score below 0.9.
# Assays:
# [1] = ATG_E_Box_CIS: Attagene CIS-FACTORIAL HepG2 Assay for human Enhancer Box (E-box) (AID 2282936); conditions: HepG2 E-box cis-reporter transcription, actives raise or lower the signal
# Summary of the method: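 Cells: HepG2 (human liver), transient MRTU transfection. Exposure 24 h. RNA → oligo(dT) RT → PCR → 6-FAM label → HpaI → CE. Activity fitted both directions relative to DMSO.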
# [2] = ATG_M_61_CIS: Attagene CIS-FACTORIAL HepG2 Assay for M61 Transcription Factor (Internal Marker) (AID 2282937); conditions: HepG2 Attagene CIS-FACTORIAL M61 internal marker reporter; actives raise or lower the signal
# Summary of the method: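 Readout: fluorescent reporter mRNA fragments resolved by capillary electrophoresis after RT-PCR. Transiently transfected human HepG2 cells carried MRTU constructs reporting endogenous TF activity; 24 h chemical exposure; gain or loss of signal fitted relative to DMSO.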
# [3] = ATG_EGR_CIS: Attagene CIS-FACTORIAL HepG2 Assay for human Early Growth Response 1 (EGR1) (AID 2282938); conditions: HepG2 Attagene CIS-FACTORIAL EGR reporter mRNA; actives raise or lower the signal
# Summary of the method: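 Read-out: fluorescent reporter-mRNA fragments resolved by capillary electrophoresis after RT-PCR, 24 h post-dose in transiently transfected HepG2. Endogenous transcription-factor activity reported via cis-element-regulated reporter units; gain or loss fitted relative to DMSO.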
# [4] = ATG_M_19_CIS: Attagene CIS-FACTORIAL HepG2 Assay for M19 Transcription Factor (Internal Marker) (AID 2282939); conditions: HepG2 Attagene CIS-FACTORIAL M19 internal marker reporter; actives raise or lower the signal
# Summary of the method: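 In this multiplexed cell assay, transiently transfected HepG2 reporter units report endogenous transcription-factor activity; after 24 hours of treatment, labelled reporter cDNA fragments are quantified by capillary electrophoresis and fitted bidirectionally against DMSO.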
# [5] = ATG_ERE_CIS: Attagene CIS-FACTORIAL HepG2 Assay for Estrogen Response Element (ERE) (AID 2282940); conditions: HepG2 ERE cis-reporter, Attagene RNA transcript; actives raise or lower the signal
# Summary of the method: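 Measuring endogenous transcription factor output, the assay doses transfected HepG2 cells for 24 hours and quantifies reporter transcripts by fluorescent RT-PCR and capillary electrophoresis, with DMSO as baseline.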
# [6] = ATG_Ets_CIS: Attagene CIS-FACTORIAL HepG2 Assay for human Erythroblast Transformation Specific (ETS) (AID 2282941); conditions: HepG2 ETS cis-reporter transcription, actives raise or lower the signal
# Summary of the method: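 Steps: transfect HepG2 with multiple reporter units; treat compound 24 h; isolate RNA, DNase-treat, reverse-transcribe; PCR-amplify, label with 6-FAM, digest with HpaI; separate by capillary electrophoresis. Activity fitted both directions versus DMSO.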
# [7] = biological target: Hepatocyte nuclear factor 3-beta (Homo sapiens) (UniProt Q9Y261); test: ATG_FoxA2_CIS: Attagene CIS-FACTORIAL HepG2 Assay for human Forkhead box A2 (FOXA2) (AID 2282942); conditions: HepG2 cis-reporter transcription factor activity, 24 h; actives raise or lower the signal
# Summary of the method: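 Readout: fluorescent reporter transcripts resolved by capillary electrophoresis after RT-PCR. Transiently transfected HepG2, 24 h compound exposure, endogenous TF activity at cis promoter elements. Gain or loss of signal fitted relative to DMSO.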
# [8] = ATG_FoxO_CIS: Attagene CIS-FACTORIAL HepG2 Assay for human Forkhead box O (FoxO) (AID 2282943); conditions: HepG2 Attagene cis-reporter, FoxO element, mRNA; actives raise or lower the signal
# Summary of the method: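 Endogenous transcription factor activity read from multiplexed cis-promoter reporter transcripts in transiently transfected HepG2, 24 h after dosing. Reporter RNA measured via RT-PCR plus capillary electrophoresis of FAM-labeled products; gain or loss relative to DMSO.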
# [9] = ATG_GATA_CIS: Attagene CIS-FACTORIAL HepG2 Assay for human GATA Binding Protein (AID 2282944); conditions: HepG2 GATA cis-element reporter, Attagene multiplex mRNA; actives raise or lower the signal
# Summary of the method: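 Measures endogenous transcription factor-driven reporter mRNA in HepG2 cells transiently carrying cis-regulated constructs. 24 h dosing; RNA via oligo(dT) reverse transcription, PCR, HpaI digestion, capillary electrophoresis; fitted relative to DMSO.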
# [10] = ATG_GLI_CIS: Attagene CIS-FACTORIAL HepG2 Assay for human Zinc Finger Protein GLI1 (AID 2282945); conditions: HepG2, Attagene cis-factorial reporter mRNA, GLI element; actives raise or lower the signal
# Summary of the method: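 Bidirectional curve fits relative to DMSO, using reporter mRNA levels from RT-PCR plus capillary electrophoresis. Cells were HepG2 transiently carrying cis-regulated reporter constructs, harvested 24 h after dosing.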
# [11] = ATG_GRE_CIS: Attagene CIS-FACTORIAL HepG2 Assay for human Glucocorticoid Response Elements (GRE) (AID 2282947); conditions: HepG2 GRE cis-reporter, Attagene multiplex mRNA; actives raise or lower the signal
# Summary of the method: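 Transient MRTU transfection of human HepG2 liver cells; cis-regulated reporters report endogenous factors. 24 h dosing → RNA isolation → RT-PCR → 6-FAM primer extension → HpaI cut → CE fragment analysis. Bidirectional fit, DMSO negative control.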
# [12] = ATG_ISRE_CIS: Attagene CIS-FACTORIAL HepG2 Assay for human Interferon Regulatory Factor 1 (IRF1) binding to an Interferon-Stimulated Response Element (ISRE) (AID 2282948); conditions: HepG2 ISRE cis-reporter (Attagene), mRNA transcription readout; actives raise or lower the signal
# Summary of the method: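 Transfected HepG2 (multiple reporter transcription units, cis elements) dosed 24 h. RNA → oligo(dT) RT → PCR → 6-FAM primer extension → HpaI → CE. DMSO = negative control/baseline.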
# [13] = ATG_M_32_CIS: Attagene CIS-FACTORIAL HepG2 Assay for M32 Transcription Factor (Internal Marker) (AID 2282949); conditions: HepG2 Attagene cis-factorial M32 reporter, mRNA; actives raise or lower the signal;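 further: background control marker of the multiplexed CIS panel rather than a real target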
# Summary of the method: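 Fluorescent capillary electrophoresis peaks of HpaI-digested, FAM-labelled RT-PCR reporter products give the signal. Source: transiently transfected human liver HepG2 cells, 24 h after chemical dosing; bidirectional fitting against DMSO.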
# [14] = ATG_M_06_CIS: Attagene CIS-FACTORIAL HepG2 Assay for M06 Transcription Factor (Internal Marker) (AID 2282950); conditions: HepG2 Attagene CIS-FACTORIAL M06 internal marker reporter; actives raise or lower the signal
# Summary of the method: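 One of many multiplexed endpoints: HepG2 reporter mRNA after 24 h dosing, detected by RT-PCR and capillary electrophoresis fluorescence; gain or loss of signal analysed against DMSO.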
# [15] = biological target: Hypoxia-inducible factor 1-alpha (Homo sapiens) (UniProt Q16665); test: ATG_HIF1a_CIS: Attagene CIS-FACTORIAL HepG2 Assay for human Hypoxia Inducible Factor 1 (HIF1A) (AID 2282951); conditions: HepG2 Attagene cis-factorial HIF1a reporter transcription; actives raise or lower the signal
# Summary of the method: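 RT-PCR/capillary electrophoresis fluorescence readout of reporter transcripts from endogenous-TF-driven cis elements in transfected HepG2 cells, 24 h exposure; activity fitted in both directions against DMSO controls.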
# [16] = biological target: Hepatocyte nuclear factor 6 (Homo sapiens) (UniProt Q9UBC0); test: ATG_HNF6_CIS: Attagene CIS-FACTORIAL HepG2 Assay for human Hepatocyte Nuclear Factor 6 (HNF6) (AID 2282952); conditions: HepG2 Attagene cis-factorial HNF6 reporter transcription; actives raise or lower the signal
# Summary of the method: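 HepG2 cells transiently transfected with cis-element-driven multiple reporter transcription units, dosed 24 h; reporter mRNA quantified by RT-PCR, FAM primer extension, HpaI digestion and capillary electrophoresis; bidirectional fit versus DMSO baseline.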
# [17] = biological target: Heat shock factor protein 1 (Homo sapiens) (UniProt Q00613); test: ATG_HSE_CIS: Attagene CIS-FACTORIAL HepG2 Assay for human Heat Shock Transcription Factor 1 (HSE) (AID 2282953); conditions: HepG2 HSE cis-reporter, Attagene RNA transcription; actives raise or lower the signal
# Summary of the method: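 Using HepG2 with transfected cis-driven reporter constructs, compound effects on endogenous factor activity are scored as reporter mRNA change at 24 h. Detection: RT-PCR, HpaI digestion, capillary electrophoresis; bidirectional fitting to DMSO.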
# [18] = ATG_MRE_CIS: Attagene CIS-FACTORIAL HepG2 Assay for human Metal Responsive Element (MRE) (AID 2282954); conditions: HepG2 MRE cis-reporter transcription, Attagene multiplex; actives raise or lower the signal
# Summary of the method: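 Transient MRTU transfection of HepG2 (FuGene 6); 24 h dosing; total RNA → oligo(dT) RT, PCR, 6-FAM primer extension, HpaI cut, CE. Bidirectional fit vs DMSO.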
# [19] = ATG_PBREM_CIS: Attagene CIS-FACTORIAL HepG2 Assay for human Phenobarbital-responsive Enhancer Module (PBREM) (AID 2282955); conditions: HepG2 PBREM cis-reporter, Attagene multiplexed transcription; actives raise or lower the signal
# Summary of the method: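 Reporter mRNA read by RT-PCR, 6-FAM primer extension, HpaI digestion and capillary electrophoresis. Transfected HepG2 cells, 24 h compound exposure. Gain or loss of signal fitted bidirectionally relative to DMSO baseline.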
# Sequence of Hypoxia-inducible factor 1-alpha (Homo sapiens) (Q16665 whole entry, looked up): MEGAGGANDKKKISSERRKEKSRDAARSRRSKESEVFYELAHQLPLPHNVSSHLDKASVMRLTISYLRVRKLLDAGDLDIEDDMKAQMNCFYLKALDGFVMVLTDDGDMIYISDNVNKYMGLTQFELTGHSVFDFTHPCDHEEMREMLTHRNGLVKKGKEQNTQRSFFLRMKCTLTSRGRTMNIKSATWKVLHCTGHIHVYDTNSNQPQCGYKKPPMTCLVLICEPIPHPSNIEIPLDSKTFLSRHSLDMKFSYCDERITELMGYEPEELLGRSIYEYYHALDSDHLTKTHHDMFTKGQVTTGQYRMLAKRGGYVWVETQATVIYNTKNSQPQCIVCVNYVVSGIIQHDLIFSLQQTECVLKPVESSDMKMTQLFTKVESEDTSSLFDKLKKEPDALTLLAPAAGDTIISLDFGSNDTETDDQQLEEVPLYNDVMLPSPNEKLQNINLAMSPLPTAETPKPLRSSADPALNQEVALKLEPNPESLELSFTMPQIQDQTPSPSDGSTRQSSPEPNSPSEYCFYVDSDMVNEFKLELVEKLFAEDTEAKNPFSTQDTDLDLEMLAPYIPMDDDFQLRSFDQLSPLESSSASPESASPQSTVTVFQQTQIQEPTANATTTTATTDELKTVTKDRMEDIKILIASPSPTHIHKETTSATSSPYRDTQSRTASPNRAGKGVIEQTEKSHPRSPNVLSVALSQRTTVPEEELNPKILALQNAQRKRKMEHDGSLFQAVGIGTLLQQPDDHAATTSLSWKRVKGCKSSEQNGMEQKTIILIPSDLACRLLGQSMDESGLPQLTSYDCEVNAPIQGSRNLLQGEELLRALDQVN
# Sequence of Heat shock factor protein 1 (Homo sapiens) (Q00613 whole entry, looked up): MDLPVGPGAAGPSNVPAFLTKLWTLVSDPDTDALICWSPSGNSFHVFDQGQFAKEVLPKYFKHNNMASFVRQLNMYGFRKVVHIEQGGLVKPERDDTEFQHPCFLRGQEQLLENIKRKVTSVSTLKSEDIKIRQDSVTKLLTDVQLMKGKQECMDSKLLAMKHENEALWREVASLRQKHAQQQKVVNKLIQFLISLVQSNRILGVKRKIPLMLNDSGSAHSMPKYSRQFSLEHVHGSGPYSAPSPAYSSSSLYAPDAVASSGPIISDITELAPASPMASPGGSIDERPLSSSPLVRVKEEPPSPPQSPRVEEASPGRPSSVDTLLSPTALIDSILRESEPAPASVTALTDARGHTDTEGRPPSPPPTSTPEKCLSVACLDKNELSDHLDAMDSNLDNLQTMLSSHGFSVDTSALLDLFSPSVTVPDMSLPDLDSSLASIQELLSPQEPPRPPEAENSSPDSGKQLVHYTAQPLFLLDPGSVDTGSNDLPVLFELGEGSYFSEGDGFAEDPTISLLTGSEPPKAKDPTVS
# Sequence of Hepatocyte nuclear factor 3-beta (Homo sapiens) (Q9Y261 whole entry, looked up): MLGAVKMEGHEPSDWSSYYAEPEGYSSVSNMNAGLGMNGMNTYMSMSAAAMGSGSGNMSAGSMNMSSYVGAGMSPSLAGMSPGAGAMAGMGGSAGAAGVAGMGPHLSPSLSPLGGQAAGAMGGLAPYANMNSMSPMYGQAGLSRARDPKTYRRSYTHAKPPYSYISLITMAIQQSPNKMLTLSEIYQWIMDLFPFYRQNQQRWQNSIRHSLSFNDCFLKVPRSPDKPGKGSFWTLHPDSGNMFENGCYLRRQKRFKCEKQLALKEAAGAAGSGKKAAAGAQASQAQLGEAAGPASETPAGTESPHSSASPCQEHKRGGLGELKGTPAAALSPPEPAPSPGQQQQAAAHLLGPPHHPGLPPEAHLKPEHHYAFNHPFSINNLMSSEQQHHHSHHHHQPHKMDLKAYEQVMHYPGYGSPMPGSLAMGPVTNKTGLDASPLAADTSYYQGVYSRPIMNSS
# Sequence of Hepatocyte nuclear factor 6 (Homo sapiens) (Q9UBC0 whole entry, looked up): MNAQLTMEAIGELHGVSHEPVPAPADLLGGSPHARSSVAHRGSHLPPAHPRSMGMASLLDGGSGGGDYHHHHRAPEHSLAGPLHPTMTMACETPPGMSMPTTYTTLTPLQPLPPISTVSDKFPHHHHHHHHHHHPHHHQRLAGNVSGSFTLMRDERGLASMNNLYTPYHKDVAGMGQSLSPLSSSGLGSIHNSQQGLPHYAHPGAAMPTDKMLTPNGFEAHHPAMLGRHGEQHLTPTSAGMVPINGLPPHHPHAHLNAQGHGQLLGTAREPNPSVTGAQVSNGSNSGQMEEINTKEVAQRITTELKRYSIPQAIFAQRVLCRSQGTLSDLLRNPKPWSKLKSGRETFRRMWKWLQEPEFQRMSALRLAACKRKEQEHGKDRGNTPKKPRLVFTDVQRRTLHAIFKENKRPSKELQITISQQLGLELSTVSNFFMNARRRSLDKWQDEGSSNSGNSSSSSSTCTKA
compound,measurement,setting,value
CCN(CC)c1ccc(C(=O)c2ccccc2C(=O)O)c(O)c1,outcome,[1],inactive
same,outcome,[2],inactive
same,outcome,[3],inactive
same,outcome,[4],inactive
same,outcome,[5],inactive
same,outcome,[6],inactive
same,outcome,[7],inactive
same,outcome,[8],inactive
same,outcome,[9],inactive
same,outcome,[10],inactive
same,outcome,[11],inactive
same,outcome,[12],inactive
same,outcome,[13],inactive
same,outcome,[14],inactive
same,outcome,[15],inactive
same,outcome,[16],inactive
same,outcome,[17],inactive
same,outcome,[18],inactive
same,AC50,[19],1.89 µM (active)
CC(C)C1=CC2=CC[C@@H]3[C@](C)(CCC[C@@]3(C)C(=O)O)[C@H]2CC1,outcome,[1],inactive
same,outcome,[2],inactive
same,AC50,[3],60.3 µM (active)
same,outcome,[4],inactive
same,outcome,[5],inactive
same,outcome,[6],inactive
same,outcome,[7],inactive
same,outcome,[8],inactive
same,AC50,[9],54.1 µM (active)
same,outcome,[10],inactive
same,AC50,[11],119 µM (active)
same,outcome,[12],inactive
same,outcome,[13],inactive
same,outcome,[14],inactive
same,AC50,[15],100 µM (active)
same,AC50,[17],145 µM (active)
same,AC50,[18],106 µM (active)
same,outcome,[19],inactive
CCCCCCCCCCOC(C)=O,outcome,[1],inactive
same,outcome,[2],inactive
same,outcome,[3],inactive
same,outcome,[4],inactive
same,AC50,[5],8.88 µM (active)
same,outcome,[6],inactive
same,outcome,[7],inactive
same,outcome,[8],inactive
same,outcome,[9],inactive
same,outcome,[10],inactive
same,outcome,[11],inactive
same,outcome,[12],inactive
same,outcome,[13],inactive
same,outcome,[14],inactive
same,outcome,[15],inactive
same,outcome,[16],inactive
same,outcome,[17],inactive
same,outcome,[18],inactive
same,outcome,[19],inactive
CNC(=S)NN,outcome,[1],inactive
same,outcome,[2],inactive
same,outcome,[3],inactive
same,outcome,[4],inactive
same,outcome,[5],inactive
same,outcome,[6],inactive
same,outcome,[7],inactive
same,outcome,[8],inactive
same,outcome,[9],inactive
same,outcome,[10],inactive
same,outcome,[11],inactive
same,outcome,[12],inactive
same,outcome,[13],inactive
same,outcome,[14],inactive
same,outcome,[15],inactive
same,outcome,[16],inactive
same,outcome,[17],inactive
same,outcome,[18],inactive
O=C(Nc1ccccc1)c1ccccc1O,outcome,[1],inactive
same,outcome,[2],inactive
same,outcome,[3],inactive
same,outcome,[4],inactive
same,AC50,[5],63.1 µM (active)
same,AC50,[6],100 µM (active)
same,outcome,[7],inactive
same,outcome,[8],inactive
same,outcome,[9],inactive
same,outcome,[10],inactive
same,outcome,[11],inactive
same,outcome,[12],inactive
same,outcome,[13],inactive
same,outcome,[14],inactive
same,outcome,[15],inactive
same,outcome,[16],inactive
same,outcome,[17],inactive
same,outcome,[18],inactive
same,outcome,[19],inactive
CC1(C)O[C@@H]2C[C@H]3[C@@H]4C[C@H](F)C5=CC(=O)CC[C@]5(C)[C@H]4[C@@H](O)C[C@]3(C)[C@]2(C(=O)CO)O1,outcome,[1],inactive
same,outcome,[2],inactive
same,outcome,[3],inactive
same,outcome,[4],inactive
same,outcome,[5],inactive
same,outcome,[6],inactive
same,outcome,[7],inactive
same,outcome,[8],inactive
same,outcome,[9],inactive
same,outcome,[10],inactive
same,AC50,[11],0.0823 µM (active)
same,outcome,[12],inactive
same,outcome,[13],inactive
same,outcome,[14],inactive
same,outcome,[15],inactive
same,outcome,[16],inactive
ON(Cc1ccccc1)Cc1ccccc1,outcome,[1],inactive
same,outcome,[2],inactive
same,outcome,[3],inactive
same,outcome,[4],inactive
same,outcome,[5],inactive
same,outcome,[6],inactive
same,outcome,[7],inactive
same,outcome,[8],inactive
same,outcome,[9],inactive
same,outcome,[10],inactive
same,outcome,[11],inactive
same,outcome,[12],inactive
same,outcome,[13],inactive
same,outcome,[14],inactive
same,outcome,[15],inactive
same,outcome,[16],inactive
same,outcome,[18],inactive
same,outcome,[19],inactive
c1ccc2c(c1)ccc1ncccc12,outcome,[1],inactive
same,outcome,[2],inactive
same,outcome,[3],inactive
same,outcome,[4],inactive
same,outcome,[5],inactive
same,outcome,[6],inactive
same,outcome,[7],inactive
same,outcome,[8],inactive
same,outcome,[9],inactive
same,outcome,[10],inactive
same,outcome,[11],inactive
same,AC50,[12],150 µM (active)
same,outcome,[13],inactive
same,outcome,[14],inactive
same,outcome,[15],inactive
same,outcome,[17],inactive
same,outcome,[18],inactive
same,outcome,[19],inactive
